Data taken from PubChem BioAssay AID488859 (Sanford-Burnham Center for Chemical Genomics, 2010).
Among all 1,400 compounds or so, about 970 (69%) were called active. About 5% were inconclusive and are not listed. Cut-off read from the data, not from the text of the source: active = inhibition above about 45%; inconclusive = no clear call, values can overlap the other calls; inactive = below that. The set was probably picked from earlier hits. A selection follows.

These compounds were tested against Ubiquitin-conjugating enzyme E2 N (Homo sapiens) (UniProt P61088) (assay: retested blockers of UBC13 chain formation – biochemical, TR-FRET, single concentration, confirmation (AID 488859)). Details: UBC13 polyubiquitination, at 10 µM, stronger effect = higher value.
Chain of Ubiquitin-conjugating enzyme E2 N (Homo sapiens) (P61088 whole entry, looked up): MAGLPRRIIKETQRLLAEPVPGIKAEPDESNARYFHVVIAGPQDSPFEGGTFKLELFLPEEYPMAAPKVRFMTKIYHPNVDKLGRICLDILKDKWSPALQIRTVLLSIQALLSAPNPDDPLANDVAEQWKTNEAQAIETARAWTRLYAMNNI

Compound | inhibition
CNCC(O)c1cc(F)c(OCc2ccccc2)c(OCc2ccccc2)c1F (stereo unspecified) | 50.4% (active)
